About 14,000 (4.5%) of roughly 310,000 compounds showed an effect of 50% or more. The effect is printed as a negative number. The list comes from a sample in which strong results are over-represented; it also holds similar structures and randomly drawn compounds.
These compounds were tested against human ether-à-go-go-related gene (hERG) potassium channel (human, UniProt Q12809) (assay: primary screen, population patch clamp on CHO cells stably expressing hERG; higher = less effect of the substance).
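Further: peak tail current of the secondary pulse compared with the same well before compound.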

Sequence of human ether-à-go-go-related gene (hERG) potassium channel (Q12809 whole entry, looked up): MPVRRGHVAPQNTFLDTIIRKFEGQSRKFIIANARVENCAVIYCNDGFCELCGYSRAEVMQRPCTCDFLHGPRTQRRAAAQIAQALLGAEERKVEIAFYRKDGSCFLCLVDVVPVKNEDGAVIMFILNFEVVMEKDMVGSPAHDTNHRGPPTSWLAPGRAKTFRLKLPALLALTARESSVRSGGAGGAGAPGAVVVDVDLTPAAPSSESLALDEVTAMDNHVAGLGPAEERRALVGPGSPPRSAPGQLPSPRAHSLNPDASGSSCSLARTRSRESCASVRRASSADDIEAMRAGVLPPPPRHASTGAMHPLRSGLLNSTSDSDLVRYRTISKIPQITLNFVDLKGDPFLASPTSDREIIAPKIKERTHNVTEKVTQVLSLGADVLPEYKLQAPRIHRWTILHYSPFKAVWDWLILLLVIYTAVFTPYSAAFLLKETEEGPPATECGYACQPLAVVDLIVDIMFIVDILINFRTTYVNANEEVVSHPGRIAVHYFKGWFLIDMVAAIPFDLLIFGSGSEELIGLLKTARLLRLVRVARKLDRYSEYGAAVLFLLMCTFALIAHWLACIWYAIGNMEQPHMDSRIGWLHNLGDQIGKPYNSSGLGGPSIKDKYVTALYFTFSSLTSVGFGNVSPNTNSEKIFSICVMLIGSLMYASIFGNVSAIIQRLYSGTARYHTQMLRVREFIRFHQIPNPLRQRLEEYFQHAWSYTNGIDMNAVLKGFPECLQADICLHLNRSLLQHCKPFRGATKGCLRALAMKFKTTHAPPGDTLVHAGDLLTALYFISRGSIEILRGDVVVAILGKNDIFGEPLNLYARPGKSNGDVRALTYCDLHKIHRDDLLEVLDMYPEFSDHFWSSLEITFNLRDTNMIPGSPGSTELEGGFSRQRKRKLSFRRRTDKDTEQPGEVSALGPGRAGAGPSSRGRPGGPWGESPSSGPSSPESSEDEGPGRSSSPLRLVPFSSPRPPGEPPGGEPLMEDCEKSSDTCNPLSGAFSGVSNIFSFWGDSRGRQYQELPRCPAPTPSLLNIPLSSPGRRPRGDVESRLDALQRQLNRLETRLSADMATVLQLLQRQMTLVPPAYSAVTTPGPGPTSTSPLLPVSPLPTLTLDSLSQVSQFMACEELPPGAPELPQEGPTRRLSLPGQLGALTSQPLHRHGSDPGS

| Compound | hERG current change (%, negative = inhibition) at 10uM [%] |
| --- | --- |
| Cc1cccc(CNC(=O)c2ccc(NC(=O)C3=CSCCO3)cc2)c1 | 5.08 |
| O=C(CN1CCCCC1)NC(=O)NCc1ccccc1 | 14.3 |
| COc1ccc(CNC(=O)CCOc2ccc(C(C)(C)C)cc2)cc1 | 8.47 |
| Cc1cc(C)cc(NC(=S)NCC2CCN(C(C)c3ccccc3)C2)c1 (centres unmarked) | -63.3 |
| CC(=O)N1CCN(Cc2nc3cc(NC(=O)c4ccc(F)cc4)ccc3n2C)CC1 | -8.9 |
| COc1ccc(/C=C/C(=O)NCc2cn(C)nc2C)cc1COc1ccc(Br)cc1 | 7.33 |
| CCSc1nnc(N2C(=O)CC(c3ccsc3)C3=C2CC(C)(C)CC3=O)s1 (centres unmarked) | -6.24 |
| CSc1scc2c1-c1nc(SCC(=O)C(C)(C)C)ncc1CC2 | 11 |
| COc1ccccc1-c1c(C)nn2c(-c3ccccc3)cc(C)nc12 | 3.05 |
| CS(=O)(=O)NNC(=O)c1cc2cc3ccccc3nc2s1 | 9.84 |
| CN(CC1CCCN(CCc2ccc(F)cc2)C1)C(=O)CCC(N)=O (centres unmarked) | -23.9 |
| O=C([C@H](O)c1ccccc1)N1CCC[C@H]1CO | 8.33 |
| CC1(C)C2CCC1(CS(=O)(=O)N1CCOCC1)C(=O)C2 (centres unmarked) | -1.75 |
| CSc1ncccc1C(=O)OCC(=O)NC(C)(C)C | 10.5 |
| COC(=O)[C@H]1[C@H]2C[C@@H]3c4[nH]c5cc(OC)ccc5c4CCN3C[C@H]2C[C@@H](OC(=O)c2cc(OC)c(OC)c(OC)c2)[C@@H]1OC | -12.4 |
| Fc1cccc(CNCCc2c[nH]c3ccccc23)c1.O=C(O)C(=O)O | -7.63 |
| CCOC(=O)c1cc2c(=O)n3ccccc3nc2n(Cc2ccco2)c1=NC(=O)c1cccnc1 | -37.4 |
| CCOC(=O)c1c(C)[nH]c(C(=O)COC(=O)/C=C/c2ccc(O)c(OC)c2)c1C | 2.87 |
| CCC1CCc2sc(C(=O)NCC(c3ccccc3OC)N3CCCC3)cc2C1 (centres unmarked) | -63.6 |
| O=C(CC(C(=O)O)P(=O)(c1ccccc1)c1ccccc1)c1ccccc1 (centres unmarked) | 24.3 |
| O=C(O)CCSc1nc2ccccc2n1Cc1ccccc1 | 24.1 |
| O=C(NCc1ccccc1Cl)C1CCN(S(=O)(=O)c2cccs2)CC1 | -63.4 |

| Compound | hERG current change (%, negative = inhibition) at 10uM [%] |
| --- | --- |
| Cc1cc(C)cc(OCC(=O)NNC(=O)CCN2C(=O)c3ccccc3C2=O)c1 | -14.8 |
| c1ccc(CCc2nn3c(C4COc5ccccc5O4)nnc3s2)cc1 (centres unmarked) | -1.79 |
| Clc1ccc2c(c1)C(c1ccccc1Cl)=NCc1nnc(N3CCN(CCSc4ccccc4)CC3)n1-2.O.O=C(O)/C=C/C(=O)O | -66.5 |
| COc1ccccc1CCCNC(=O)C1CCC(=O)N(CCCN2CCCC2=O)C1 (centres unmarked) | 14 |
| Br.Cn1c(=N)n(CC(=O)c2ccc(Br)s2)c2ccccc21 | -6.86 |
| O=c1cc(CN2CCOCC2)c2ccc(O)c(O)c2o1 | 10.1 |
| COc1ccccc1C(CNC(=O)c1cccc(NS(=O)(=O)c2ccc(Br)cc2)c1)N(C)C (centres unmarked) | -51.7 |
| O=C(COc1ccc(Cl)cc1)Nc1cc2c3c(c1)CC(=O)N3CCC2 | -57.1 |
| CC(C)N(C)C(=O)c1ccc(OC2CCN(CCc3ccccc3)CC2)cc1 | -40.8 |
| CCC(=O)NCCCc1nc(-c2ccccc2)no1 | 5.95 |
| COc1ccc(N2CCN(S(=O)(=O)c3ccc4c(c3)CCCC4)CC2)c([N+](=O)[O-])c1 | 6.51 |
| CSc1sc(-c2nnc(SCC(=O)Nc3ccc(Cl)cc3)n2C)c2c1C=CCC2 | 10.5 |
| NC(=O)C1CCN(CCC(=O)Nc2ccc(F)c(F)c2)CC1 | 11.1 |
| COc1ccc(CNS(=O)(=O)CCNC(=O)c2ccccc2)cc1 | -4.36 |
| COc1cc(C2/C(=C(/O)c3ccccc3)C(=O)C(=O)N2c2ccccn2)ccc1O (centres unmarked) | 25.1 |
| O=C(C1CCCCC1)N1CC(=O)N2CCc3ccccc3C2C1 (centres unmarked) | 10.2 |
| COc1cc(OC)cc(-c2nnc(SCc3cccc(C(=O)O)c3)o2)c1 | 8.29 |
| CC(C)(C)NC(=S)NNC(=O)[C@H]1C[C@@H]1c1ccccc1 | 11 |
| O=C(C(=O)N1CCOCC1)c1c[nH]c2ccccc12 | 18.3 |
| Cc1ccc(NC(=S)N(CCCN2CCCC(C)C2)Cc2ccco2)cc1C (centres unmarked) | -76.2 |
| Cc1ccc(CNC(=O)/C=C/c2ccc(Br)o2)cc1 | -26.2 |
| CC(C)c1ccc2oc(=O)cc(CN3CCN(Cc4ccccc4)CC3)c2c1 | 17.5 |

| Compound | hERG current change (%, negative = inhibition) at 10uM [%] |
| --- | --- |
| CC(C)(C)NC(=O)c1ccc2c(c1)C1C3CCC(C3)C1C(c1ccccc1)N2 (centres unmarked) | 5.59 |
| CCn1c(SCC(=O)NCc2cccs2)nnc1-c1cccs1 | -20.9 |
| CCCCC(=O)Nc1ccc(NC(=S)NC(=O)CC)cc1OC | -0.84 |
| Cc1cc(C)n(C(=O)c2cccc([N+](=O)[O-])c2)n1 | -5.46 |
| CN(C(=O)COc1cc(=O)n(C)c2ccccc12)c1ccc(Cl)cc1 | -29.2 |
| CN1CCc2c(C#N)c(N3CCOCC3)nc(NCC3CCCO3)c2C1 (centres unmarked) | 11.5 |
| Cc1[nH]c2ccc(Br)cc2c(=O)c1CN1CCOCC1 | -27.2 |
| Cc1ccc(S(=O)(=O)NN=C2CCC(C(C)(C)C)CC2)cc1[N+](=O)[O-] (centres unmarked) | -8.37 |
| Cc1nc2c3ccccc3nc(NNC(=O)CCC(=O)N3CCN(c4ccc(F)cc4)CC3)n2n1 | -53.2 |
| O=C1CC(c2ccco2)CC(O)=C1C=NCCN1CCN(C(=O)Nc2ccc(Cl)cc2)CC1 (centres unmarked) | -66.4 |
| O=C(OCC(=O)N1CCCCC1)c1c[nH]c2ccccc12 | -7.04 |
| O=C(CSc1nnc(COc2cccc3ccccc23)o1)N1CCN(C(=O)c2ccco2)CC1 | -65.1 |
| CCCc1ccc(C(=O)N2CCN(c3ccccc3OCC)CC2)cc1 | -56.3 |
| COc1ccc(C(=O)CC(=O)C(=O)Nc2cccc(C(C)=O)c2)cc1 | 29.9 |
| O=C(c1ccc([N+](=O)[O-])cc1)N1CCN(c2cccc3[nH]ccc23)CC1 | -72.7 |
| Cc1ccc(Cn2nnc3c(=O)[nH]c(C4CCN(S(=O)(=O)c5ccccc5F)CC4)nc32)cc1 | -19 |
| CN1CCN(S(=O)(=O)c2cccc(C(=O)Nc3sccc3C#N)c2)CC1 | -5.03 |
| C=CCc1cc(Cl)ccc1OCCOCCNC(C)(C)C.O=C(O)C(=O)O | -49.5 |
| COc1ccc(-n2cnnc2SCC(=O)Nc2cccnc2Cl)cc1 | -18.7 |
| O=C(Nc1ccc2c(c1)OCO2)C1CCCCC1 | 0.102 |
| Cc1cc2nc(C3CCN(Cc4nnnn4Cc4ccccc4)CC3)[nH]c2cc1C | -52.3 |
| NC(=O)c1cccnc1Nc1ccccc1F | 0.0995 |

| Compound | hERG current change (%, negative = inhibition) at 10uM [%] |
| --- | --- |
| COC(=O)c1ccc(CN2CCC(CO)(CCOc3ccccc3)CC2)cc1 | -80.1 |
| COc1ccc(-n2c(C)c([N+](=O)[O-])c3ccc(O)c(CN(C)C)c32)cc1 | -57.6 |
| Cc1cccc2cc(CN(Cc3cccnc3)C(=O)c3ccccc3F)c(Cl)nc12 | -49.6 |
| CN(CCNC(=O)C1CCC(=O)N(Cc2cccc(F)c2)C1)CCc1ccccc1 (centres unmarked) | -46.3 |
| Cc1ccc(S(=O)(=O)n2[nH]c(=O)cc2NC(=O)c2cccs2)cc1 | -0.667 |
| CCN(CC)S(=O)(=O)c1ccc(N2CCOCC2)c(NC(=O)c2cccc3c(=O)c(C)c(-c4ccccc4)oc23)c1 | -55 |
| COc1ccc(-c2nn(-c3ccccc3)cc2CNC(C)Cn2cncn2)c(F)c1 (centres unmarked) | -13 |
| Cc1ccccc1C(=O)c1cccn1CC(=O)NCCCc1ccccc1 | 9.69 |
| CCN(CC(=O)Nc1c(F)cccc1F)C(=O)c1ccc2c(c1)S(=O)(=O)N=C1CCCCCN12 | 9.69 |
| CCCCNC(=O)CC1N=C2c3ccccc3N=C(SCC(=O)Nc3cccc(C)c3)N2C1=O (centres unmarked) | -52.6 |
| CC(=O)Nc1ccc(C(=O)CSc2nc3ccccc3n2CC(=O)N2CCCC2)cc1 | 11.1 |
| N#CCSc1nc2ccccc2c(=O)n1CCCC(=O)NCC1CCCO1 (centres unmarked) | -12.4 |
| COc1ccc2[nH]cc(CCCN3C(=O)c4ccccc4C3=O)c2c1 | -4.87 |
| O=C(COC(=O)c1cccnc1Nc1cccc(C(F)(F)F)c1)NCCN1C(=O)CSC1=O | -58.7 |
| COC(=O)[C@@]12CCCN1[C@H](c1ccc(-c3ccccc3)cc1)[C@@H]1C(=O)N(C)C(=O)[C@@H]12.O=C(O)C(F)(F)F | -6.67 |
| COc1cc(OC)c(NC(=O)c2cncn2-c2ccc(F)cc2)cc1Cl | -19.7 |
| Cc1ccc(NC(=O)CC2S/C(=N/N=C3/NC(=O)CS3)NC2=O)cc1 (centres unmarked) | 19.5 |
| COCCCNC(=O)c1cc2c(-c3ccc(Cl)cc3)nn(C)c2s1 | -3.72 |
| Cc1ccc(NC(=O)COC(=O)Cn2c(C)csc2=O)cc1C | 2.05 |
| Cc1ccc(CNS(=O)(=O)c2cc3c4c(c2)CCN4C(=O)CC3)cc1 | -29.4 |

From article PMC4336329 (PLoS ONE, 2015)
